Assay outcomes deposited in PubChem BioAssay by National Center for Advancing Translational Sciences (NCATS).
In the library only some 10% were active in any assay of this set; here they are far more common.
Six1-Eya2 inh: blocks human Six1 binding to Eya2 | Q15475+O00167 | AlphaScreen GST-Six1/His-Eya2 binding, biochemical; active compounds read low | activity change, % (no concentration beside the values) | actives 0.56% (n = 360,000) | AID 651725; in the data active means activity change below about -65%; inconclusive means mostly about -30% to -63%
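Six1/Eya2 binding was read as AlphaScreen signal after compounds were pinned into GST-Six1 plus His-tagged Eya2 (5X stock 250/500 nM) in pH 8.0 Tris/NaCl/TCEP buffer, beads added, then incubated 1 h, 37 C, dark.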
HP1b chromo inh: blocks HP1-beta chromodomain binding to methylated histone tails. AlphaScreen HP1-beta / biotin-H3K9me3 peptide binding. Potency, µM (titrated, usually from 114 µM), usual class: inhibitors. actives 0.56% (n = 390,000); further: nearly all actives have a fitted effect of over 70% in size
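Compound inhibition of the preformed complex between 50 nM HP1-beta and 50 nM biotinylated H3K9me3 peptide was read by AlphaScreen. Buffer was PBS pH 7.4 with 0.01% Tween-20. Incubations ran 30 min at room temperature, with 10 ug/mL donor/acceptor beads.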
CtBP-E1A blk: inhibitors of CtBP/E1A interaction | AlphaScreen GST-E1A/His-CtBP binding, 1536-well; active compounds read low | activity change, % (concentration not given with the values) | actives 0.49% (n = 340,000); in the data active means activity change below about -65%; inconclusive means mostly about -30% to -63%
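Steps: dispense buffer (Tris pH 8.0, NaCl 300 mM, TCEP 1 mM, BSA, Tween 20); add 5X protein mix (GST-E1A, His-CtBP, 125 nM each); pin 23 nL compound; 2 h at 37 °C, dark; add 5X beads (50 ug/mL); 1 h; read.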
BAZ2B block: blocks human BAZ2B; AlphaScreen BAZ2B-H3K14Ac peptide displacement; Potency, µM (top dose mostly 114 µM), actives largely listed as inhibitors; actives 4.4% (n = 360,000); AID 504333; further: nearly all actives have a fitted effect of over 60% in size
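Complex of BAZ2B and biotin-H3K14Ac (50 nM apiece) forms over 30 min at RT, then faces library compounds up to 110 uM for another 30 min; AlphaScreen beads added, 20 min dark incubation, luminescence read.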
G9a block: G9a (human) methyltransferase inhibition | actives 8.8% (n = 350,000) | Potency, µM (series often up to 102 µM), most hits filed as inhibitors | G9a H3K9 monomethylation, AlphaScreen, 2 h | AID 504332 | Q96KQ7; further: nearly all actives have a fitted effect of over 75% in size
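Step 1: enzyme (final 20 nM) with compound, 15 min RT. Step 2: substrate peptide 500 nM and SAM 20 uM, 2 h RT. Step 3: anti-H3K9me1 antibody and AlphaScreen beads, 10 min, then plate read.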
JMJD2A Tudor inh: blocks the human JMJD2A Tudor domain; actives 4.4% (n = 390,000); AID 504339; AlphaScreen JMJD2A-Tudor / H3K4me3 peptide binding; O75164; Potency, µM (titrated, usually from 114 µM), actives largely listed as inhibitors; further: nearly all actives have a fitted effect of over 50% in size
Target sequence (O75164 whole entry, looked up, the tested form may be a part): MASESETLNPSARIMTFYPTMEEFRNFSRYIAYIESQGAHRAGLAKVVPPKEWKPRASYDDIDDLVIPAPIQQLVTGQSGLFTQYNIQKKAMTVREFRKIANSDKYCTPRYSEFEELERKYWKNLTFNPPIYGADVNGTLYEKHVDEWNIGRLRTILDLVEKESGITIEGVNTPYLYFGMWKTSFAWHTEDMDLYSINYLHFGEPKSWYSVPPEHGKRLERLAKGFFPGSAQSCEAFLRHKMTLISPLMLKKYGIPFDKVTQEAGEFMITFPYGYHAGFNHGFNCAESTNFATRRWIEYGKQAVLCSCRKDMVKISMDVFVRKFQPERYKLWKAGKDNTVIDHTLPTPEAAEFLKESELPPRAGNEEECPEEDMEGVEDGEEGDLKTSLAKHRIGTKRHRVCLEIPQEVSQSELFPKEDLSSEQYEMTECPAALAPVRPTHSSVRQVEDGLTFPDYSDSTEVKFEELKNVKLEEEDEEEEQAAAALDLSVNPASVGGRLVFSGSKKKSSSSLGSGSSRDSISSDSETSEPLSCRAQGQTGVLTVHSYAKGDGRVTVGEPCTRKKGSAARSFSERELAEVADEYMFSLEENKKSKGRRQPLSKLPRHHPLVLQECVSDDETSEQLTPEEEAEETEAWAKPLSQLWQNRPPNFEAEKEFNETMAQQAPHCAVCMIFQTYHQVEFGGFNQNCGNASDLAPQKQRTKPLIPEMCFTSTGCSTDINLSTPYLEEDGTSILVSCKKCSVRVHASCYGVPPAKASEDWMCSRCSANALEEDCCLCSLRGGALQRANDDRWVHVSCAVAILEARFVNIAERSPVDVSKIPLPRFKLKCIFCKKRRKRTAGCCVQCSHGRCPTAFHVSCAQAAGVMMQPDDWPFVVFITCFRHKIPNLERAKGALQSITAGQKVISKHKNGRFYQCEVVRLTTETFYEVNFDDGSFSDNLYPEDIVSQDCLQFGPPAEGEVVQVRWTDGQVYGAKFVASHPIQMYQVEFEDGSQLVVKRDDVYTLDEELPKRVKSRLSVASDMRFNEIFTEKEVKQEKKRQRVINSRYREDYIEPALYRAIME
Of the large screens only hits and unclear results are named; the others gave an inactive call. Unless noted, the call rests on the fitted dose curve; in most records, active means well fitted inhibition curve with a large enough effect; inconclusive means small, poorly fitted or top-dose-only effect; inactive means no such curve, though single readings can be large or run the other way.

CN(C)c1ccc(N=Nc2ccccc2C(=O)OCC(=O)N2CCCCCC2)cc1	Six1-Eya2 inh -74, HP1b chromo inh 18µM, CtBP-E1A blk -66, BAZ2B block 13µM, G9a block 8.9µM, JMJD2A Tudor inh 28µM
CCCCCCSC1=C(C#N)C(c2ccc(C)o2)CC(=O)N1 (centres undefined)	BAZ2B block inconclusive, G9a block inconclusive
CN(C)c1ccc(CN(CC2CCCO2)C(=O)COc2ccccc2Cl)cc1 (centres undefined)	HP1b chromo inh inconclusive, BAZ2B block 40µM, G9a block 13µM, JMJD2A Tudor inh 45µM (no result: Six1-Eya2 inh, CtBP-E1A blk)
COc1ccc(-c2cn3c(n2)sc2cc(C(=O)Nc4cc(Cl)ccc4C)ccc23)cc1	none (no result: Six1-Eya2 inh, CtBP-E1A blk)
CCN1/C(=C/c2ccc3ccccc3[n+]2CCCS(=O)(=O)[O-])C=Cc2cc(C)ccc21	CtBP-E1A blk inconclusive, BAZ2B block 45µM, G9a block 10µM
CCCCNC(=O)Cn1c(SCc2cccc(F)c2)nc2ccncc21	none (no result: Six1-Eya2 inh, CtBP-E1A blk, BAZ2B block, G9a block)
COc1ccc(CCn2cc3c(c2-c2ccccc2Br)c(=O)n(C)c(=O)n3C)cc1OC	G9a block inconclusive, JMJD2A Tudor inh inconclusive (no result: Six1-Eya2 inh, CtBP-E1A blk)
CCCC(c1nnnn1Cc1ccco1)N1CCN(c2ccccc2)CC1 (centres undefined)	BAZ2B block 56µM, G9a block inconclusive
CC(C)(C)C1CCC(C(=O)OCC(=O)Nc2ccc3[nH]c(=O)[nH]c3c2)CC1 (centres undefined)	G9a block 45µM
CCn1cc(C(=O)N2CCN(c3cccc(Cl)c3)CC2)c(=O)c2cc(S(=O)(=O)N3CCOCC3)ccc21	none (no result: Six1-Eya2 inh, CtBP-E1A blk, BAZ2B block)
Cn1cc(Cl)c(-c2n[nH]c(=S)n2C2CCCCC2)n1	G9a block inconclusive, JMJD2A Tudor inh 4.5µM
Cc1cccnc1NC(=O)c1ccc(Br)o1	none
C=CCn1c(SCc2ccccc2)nnc1-c1cccnc1	none
Nc1ccccc1N=c1ssnc1Cl	BAZ2B block 50µM, G9a block 1.3µM, JMJD2A Tudor inh inconclusive
C=CCn1c(SCC(=O)Nc2ccccc2OC)nnc1-c1ccccn1	BAZ2B block inconclusive, JMJD2A Tudor inh inconclusive
CCN1/C(=C/c2ccc3ccccc3[n+]2CC)C=Cc2ccccc21	Six1-Eya2 inh -70, HP1b chromo inh 18µM, CtBP-E1A blk inconclusive, BAZ2B block inconclusive, G9a block 11µM, JMJD2A Tudor inh 35µM
CC1CN(C(c2ccco2)c2sc3ncnn3c2O)CC(C)O1 (centres undefined)	G9a block 39.8µM
Cc1ccnc(NC(c2ccccn2)c2c(C)[nH]c3ccccc23)c1 (centres undefined)	HP1b chromo inh inconclusive, G9a block inconclusive, JMJD2A Tudor inh 56.2µM
Cc1cc(NC(=O)Cn2cc([N+](=O)[O-])cn2)no1	G9a block 50.1µM
Cc1cc(Cl)c(S(=O)(=O)NC2CCCCC2)cc1OCC(=O)Nc1nncs1	G9a block 18µM
Cn1c(=O)n(Cc2ccccc2Cl)c(=O)c2c1nc1n2CCN1c1ccccc1	none (no result: Six1-Eya2 inh, CtBP-E1A blk)
COc1ccc(CC(=O)Nc2ccc(F)c(Cl)c2)cc1S(=O)(=O)N1CCOCC1	none (no result: CtBP-E1A blk)
COc1cccc(/C=N/n2c(=S)n(C)c3cc(C)c(C)cc32)c1OC	G9a block inconclusive
Cc1nc2nc(SCC(=O)C(C)(C)C)[nH]c2cc1Br	JMJD2A Tudor inh inconclusive
Cc1ccc(-c2csc(NC(=O)C3CSC4(C)CCC(=O)N34)n2)cc1 (centres undefined)	BAZ2B block 79µM
Cc1ccc(C(=O)c2oc3ccccc3c2NC(=O)c2nc(S(C)(=O)=O)ncc2Cl)cc1F	none (no result: Six1-Eya2 inh, CtBP-E1A blk)
O=c1c2oc3ccccc3c2n(Cc2cccc(F)c2)c(=O)n1Cc1ccc2c(c1)OCO2	none (no result: Six1-Eya2 inh, CtBP-E1A blk)
CCCCN1C(=O)/C(=C/C=C2\SCCN2C)SC1=S	Six1-Eya2 inh inconclusive, HP1b chromo inh 28µM, BAZ2B block 10µM, G9a block 13µM, JMJD2A Tudor inh 35µM
COc1cc(OC)cc(C(=O)N2CCC(N3CCN(c4ccccc4OC)CC3)CC2)c1	HP1b chromo inh inconclusive, BAZ2B block 50µM, G9a block 7.9µM, JMJD2A Tudor inh 1.1µM
COc1ccc(C)cc1NC(=O)CN1CCN(c2ccc(F)cc2)CC1	BAZ2B block inconclusive, JMJD2A Tudor inh inconclusive
O=C(CCN1C(=O)C2C3CC(C(Br)C3Br)C2C1=O)OCC(=O)c1ccccc1 (centres undefined)	JMJD2A Tudor inh 79µM
O=C(Nc1ccc(F)cc1F)c1cc2nc(-c3ccco3)cc(C(F)(F)Cl)n2n1	none (no result: Six1-Eya2 inh, CtBP-E1A blk)
Cc1csc2c(=O)sc(NC(=O)c3cccs3)nc12	BAZ2B block 50µM, G9a block inconclusive
COc1ccc(C(=O)Nc2ccc(-c3n[nH]c(=S)o3)cc2)cc1OC	BAZ2B block inconclusive, G9a block 1.6µM, JMJD2A Tudor inh inconclusive (no result: CtBP-E1A blk)
Cc1cc(Cl)ccc1OCC(=O)OCC(=O)Nc1ccc(Cl)cn1	none (no result: HP1b chromo inh, BAZ2B block, G9a block, JMJD2A Tudor inh)
Cc1ccc(-c2ccccc2NC(=O)CS(=O)CC(=O)Nc2ccc(C)c(Cl)c2)o1 (centres undefined)	G9a block 35µM
CCCS(=O)(=O)N1CCCC(C(=O)NCCCOC)C1 (centres undefined)	none (no result: Six1-Eya2 inh, CtBP-E1A blk)
Cn1c(-c2cc(Br)ccc2O)n[nH]c1=S	HP1b chromo inh inconclusive, G9a block 0.501µM, JMJD2A Tudor inh 4.47µM
O=[N+]([O-])c1cccc(C2NCC(c3ccccc3Cl)c3c2[nH]c2ccccc32)c1 (centres undefined)	HP1b chromo inh inconclusive, BAZ2B block 35µM, G9a block 40µM, JMJD2A Tudor inh inconclusive
CN(C)c1ccc(NC(N)=S)cc1	BAZ2B block inconclusive, G9a block 10µM
CC1CSc2ccccc2NC1=S (centres undefined)	G9a block inconclusive
CCCCC(=O)OCc1cc(=O)n2nc(C3CCCCC3)sc2n1	none (no result: Six1-Eya2 inh, CtBP-E1A blk)
O=C(Nc1ccc(Br)cc1F)c1cc(S(=O)(=O)NCc2ccc(F)cc2)ccc1F	none (no result: Six1-Eya2 inh, CtBP-E1A blk)
CC1CCC(NC(=O)COC(=O)CSc2ccc(C(N)=O)cc2[N+](=O)[O-])CC1 (centres undefined)	G9a block 50µM
COc1cccc(CNC(=O)c2c[nH]n3c(=O)c(Cl)c(C)nc23)c1	Six1-Eya2 inh -83.7, CtBP-E1A blk -75.8, G9a block 44.7µM
COc1cc2c(cc1OC)C(c1cc(OC)c(OC)cc1[N+](=O)[O-])N(C(C)=O)CC2 (centres undefined)	G9a block 70.8µM (no result: CtBP-E1A blk)
